Reference: ChEMBL document CHEMBL1961873, “Compounds: GSK PKIS; Assays: Nanosyn kinase panel” (2012)

How the values were obtained:
[1] = target: T1, Inhibitor of nuclear factor kappa-B kinase subunit epsilon (Homo sapiens) (UniProt Q14164); conditions: at 1 µM;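 also: reported values are averaged percent inhibition figures against human IKKε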
T1 sequence (whole entry): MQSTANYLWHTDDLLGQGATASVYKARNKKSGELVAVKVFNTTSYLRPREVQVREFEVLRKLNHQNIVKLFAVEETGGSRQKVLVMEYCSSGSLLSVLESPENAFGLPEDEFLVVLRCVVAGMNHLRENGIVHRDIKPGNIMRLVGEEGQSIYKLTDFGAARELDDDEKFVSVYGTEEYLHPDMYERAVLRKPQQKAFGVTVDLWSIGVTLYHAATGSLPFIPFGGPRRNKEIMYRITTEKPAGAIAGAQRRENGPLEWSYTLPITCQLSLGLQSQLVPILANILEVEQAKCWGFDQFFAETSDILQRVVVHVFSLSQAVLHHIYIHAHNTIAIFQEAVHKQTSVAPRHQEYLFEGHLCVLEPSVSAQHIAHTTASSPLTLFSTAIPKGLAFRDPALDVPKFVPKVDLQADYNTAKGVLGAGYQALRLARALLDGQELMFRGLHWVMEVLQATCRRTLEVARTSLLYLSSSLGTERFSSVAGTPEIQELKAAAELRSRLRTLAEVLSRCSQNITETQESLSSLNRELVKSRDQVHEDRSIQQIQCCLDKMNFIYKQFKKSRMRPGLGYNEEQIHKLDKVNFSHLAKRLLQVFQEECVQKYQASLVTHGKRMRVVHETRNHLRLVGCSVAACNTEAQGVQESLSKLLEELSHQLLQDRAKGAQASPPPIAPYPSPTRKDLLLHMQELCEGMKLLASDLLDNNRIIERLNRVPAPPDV

[2] = target: T2, Serine/threonine-protein kinase Nek1 (Homo sapiens) (UniProt Q96PY6); conditions: at 0.1 µM
T2 sequence (whole entry): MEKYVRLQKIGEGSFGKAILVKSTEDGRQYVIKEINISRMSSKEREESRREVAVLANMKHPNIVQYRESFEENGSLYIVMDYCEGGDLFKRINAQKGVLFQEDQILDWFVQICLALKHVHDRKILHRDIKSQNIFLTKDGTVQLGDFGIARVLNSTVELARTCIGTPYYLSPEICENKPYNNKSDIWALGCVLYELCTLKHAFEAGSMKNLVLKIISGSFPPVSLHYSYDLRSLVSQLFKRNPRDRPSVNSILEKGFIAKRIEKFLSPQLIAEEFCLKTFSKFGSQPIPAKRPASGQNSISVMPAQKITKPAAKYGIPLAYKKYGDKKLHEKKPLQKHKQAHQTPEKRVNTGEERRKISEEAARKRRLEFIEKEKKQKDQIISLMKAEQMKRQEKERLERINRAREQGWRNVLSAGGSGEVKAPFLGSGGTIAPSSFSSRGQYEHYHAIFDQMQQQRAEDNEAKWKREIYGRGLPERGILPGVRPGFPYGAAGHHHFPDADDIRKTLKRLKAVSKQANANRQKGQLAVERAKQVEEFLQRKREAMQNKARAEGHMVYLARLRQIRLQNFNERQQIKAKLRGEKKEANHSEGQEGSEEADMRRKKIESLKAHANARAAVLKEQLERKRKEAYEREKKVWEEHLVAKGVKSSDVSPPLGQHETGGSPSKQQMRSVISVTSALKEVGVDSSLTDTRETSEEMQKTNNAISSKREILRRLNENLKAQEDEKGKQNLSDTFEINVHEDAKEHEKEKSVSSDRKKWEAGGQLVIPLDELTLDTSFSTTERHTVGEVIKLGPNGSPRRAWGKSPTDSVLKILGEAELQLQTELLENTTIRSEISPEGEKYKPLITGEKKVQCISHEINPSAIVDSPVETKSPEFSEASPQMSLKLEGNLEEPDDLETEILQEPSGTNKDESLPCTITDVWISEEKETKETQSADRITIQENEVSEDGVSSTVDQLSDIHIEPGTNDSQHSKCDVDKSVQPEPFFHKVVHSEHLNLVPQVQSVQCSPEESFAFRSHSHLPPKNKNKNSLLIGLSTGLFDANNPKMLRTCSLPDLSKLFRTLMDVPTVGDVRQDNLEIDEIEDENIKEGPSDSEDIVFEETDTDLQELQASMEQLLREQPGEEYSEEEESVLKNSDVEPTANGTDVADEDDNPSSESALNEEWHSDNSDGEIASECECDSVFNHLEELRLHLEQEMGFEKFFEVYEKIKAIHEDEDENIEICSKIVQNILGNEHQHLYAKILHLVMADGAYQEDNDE

[3] = target: T2, Serine/threonine-protein kinase Nek1 (Homo sapiens); conditions: at 1 µM
[4] = target: T3, Serine/threonine-protein kinase Nek2 (Homo sapiens) (UniProt P51955); conditions: at 0.1 µM
T3 sequence (whole entry): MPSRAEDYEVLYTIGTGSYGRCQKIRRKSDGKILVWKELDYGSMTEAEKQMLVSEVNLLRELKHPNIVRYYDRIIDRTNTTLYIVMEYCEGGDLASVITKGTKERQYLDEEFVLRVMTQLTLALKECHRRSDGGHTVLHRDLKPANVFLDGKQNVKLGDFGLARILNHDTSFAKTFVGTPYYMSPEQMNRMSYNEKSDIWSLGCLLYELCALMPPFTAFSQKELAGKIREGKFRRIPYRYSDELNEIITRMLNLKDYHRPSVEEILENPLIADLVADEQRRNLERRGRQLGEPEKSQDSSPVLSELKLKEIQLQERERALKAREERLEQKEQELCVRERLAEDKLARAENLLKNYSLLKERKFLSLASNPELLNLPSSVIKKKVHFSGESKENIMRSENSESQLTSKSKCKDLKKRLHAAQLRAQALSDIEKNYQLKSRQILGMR

[5] = target: T3, Serine/threonine-protein kinase Nek2 (Homo sapiens); conditions: at 1 µM
[6] = target: Serine/threonine-protein kinase Nek6 (Homo sapiens) (UniProt Q9HC98); conditions: at 0.1 µM
Sequence of Serine/threonine-protein kinase Nek6 (Homo sapiens) (Q9HC98 whole entry): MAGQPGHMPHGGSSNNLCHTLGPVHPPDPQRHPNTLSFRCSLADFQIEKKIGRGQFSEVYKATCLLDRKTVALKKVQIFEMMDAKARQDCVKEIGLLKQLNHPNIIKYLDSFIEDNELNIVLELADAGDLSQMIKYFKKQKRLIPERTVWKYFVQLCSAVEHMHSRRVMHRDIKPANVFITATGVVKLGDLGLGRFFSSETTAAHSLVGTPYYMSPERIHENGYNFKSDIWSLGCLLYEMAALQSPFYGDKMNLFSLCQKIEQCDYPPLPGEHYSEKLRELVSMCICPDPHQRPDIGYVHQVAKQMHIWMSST

[7] = target: Serine/threonine-protein kinase Nek6 (Homo sapiens) (UniProt Q9HC98); conditions: at 1 µM
[8] = target: Serine/threonine-protein kinase Nek7 (Homo sapiens) (UniProt Q8TDX7); conditions: at 0.1 µM
Sequence of Serine/threonine-protein kinase Nek7 (Homo sapiens) (Q8TDX7 whole entry, looked up): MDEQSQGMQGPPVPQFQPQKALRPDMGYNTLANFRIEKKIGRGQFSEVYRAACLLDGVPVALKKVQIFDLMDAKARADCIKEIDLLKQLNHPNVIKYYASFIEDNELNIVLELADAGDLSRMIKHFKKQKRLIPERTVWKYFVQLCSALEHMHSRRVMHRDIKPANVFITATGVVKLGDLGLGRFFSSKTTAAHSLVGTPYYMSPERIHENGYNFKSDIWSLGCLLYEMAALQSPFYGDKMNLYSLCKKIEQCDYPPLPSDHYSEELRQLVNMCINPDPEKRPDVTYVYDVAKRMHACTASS

[9] = target: Serine/threonine-protein kinase Nek7 (Homo sapiens) (UniProt Q8TDX7); conditions: at 1 µM
[10] = target: T4, Serine/threonine-protein kinase Nek9 (Homo sapiens) (UniProt Q8TD19); conditions: at 0.1 µM
T4 sequence (whole entry): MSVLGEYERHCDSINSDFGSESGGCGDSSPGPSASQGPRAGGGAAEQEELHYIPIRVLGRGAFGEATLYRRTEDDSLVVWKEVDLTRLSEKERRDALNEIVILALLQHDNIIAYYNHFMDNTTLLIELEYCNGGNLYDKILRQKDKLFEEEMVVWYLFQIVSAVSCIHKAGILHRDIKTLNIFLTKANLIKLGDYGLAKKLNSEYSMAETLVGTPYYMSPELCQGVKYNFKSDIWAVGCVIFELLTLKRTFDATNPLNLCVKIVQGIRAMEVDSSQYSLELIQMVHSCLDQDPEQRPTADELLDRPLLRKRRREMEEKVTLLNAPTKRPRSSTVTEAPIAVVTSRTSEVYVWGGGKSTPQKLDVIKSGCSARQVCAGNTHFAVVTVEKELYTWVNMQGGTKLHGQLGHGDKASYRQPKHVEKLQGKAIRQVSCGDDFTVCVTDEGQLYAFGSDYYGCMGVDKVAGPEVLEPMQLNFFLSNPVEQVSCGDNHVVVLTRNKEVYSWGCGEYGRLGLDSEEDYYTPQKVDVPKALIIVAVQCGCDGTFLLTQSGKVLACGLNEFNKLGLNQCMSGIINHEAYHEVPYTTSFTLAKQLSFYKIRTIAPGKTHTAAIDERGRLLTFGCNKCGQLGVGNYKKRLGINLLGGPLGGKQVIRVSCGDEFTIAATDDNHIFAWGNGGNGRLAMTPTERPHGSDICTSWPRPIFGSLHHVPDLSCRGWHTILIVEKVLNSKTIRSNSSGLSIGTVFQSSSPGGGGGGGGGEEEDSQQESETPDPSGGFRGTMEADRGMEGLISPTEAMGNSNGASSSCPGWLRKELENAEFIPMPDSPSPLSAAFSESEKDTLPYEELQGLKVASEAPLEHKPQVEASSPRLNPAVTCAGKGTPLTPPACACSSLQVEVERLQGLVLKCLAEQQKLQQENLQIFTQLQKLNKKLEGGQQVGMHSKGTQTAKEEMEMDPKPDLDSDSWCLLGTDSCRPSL

[11] = target: T4, Serine/threonine-protein kinase Nek9 (Homo sapiens); conditions: at 1 µM
[12] = target: Serine/threonine-protein kinase PLK1 (Homo sapiens) (UniProt P53350); conditions: at 0.1 µM
Sequence of Serine/threonine-protein kinase PLK1 (Homo sapiens) (P53350 whole entry): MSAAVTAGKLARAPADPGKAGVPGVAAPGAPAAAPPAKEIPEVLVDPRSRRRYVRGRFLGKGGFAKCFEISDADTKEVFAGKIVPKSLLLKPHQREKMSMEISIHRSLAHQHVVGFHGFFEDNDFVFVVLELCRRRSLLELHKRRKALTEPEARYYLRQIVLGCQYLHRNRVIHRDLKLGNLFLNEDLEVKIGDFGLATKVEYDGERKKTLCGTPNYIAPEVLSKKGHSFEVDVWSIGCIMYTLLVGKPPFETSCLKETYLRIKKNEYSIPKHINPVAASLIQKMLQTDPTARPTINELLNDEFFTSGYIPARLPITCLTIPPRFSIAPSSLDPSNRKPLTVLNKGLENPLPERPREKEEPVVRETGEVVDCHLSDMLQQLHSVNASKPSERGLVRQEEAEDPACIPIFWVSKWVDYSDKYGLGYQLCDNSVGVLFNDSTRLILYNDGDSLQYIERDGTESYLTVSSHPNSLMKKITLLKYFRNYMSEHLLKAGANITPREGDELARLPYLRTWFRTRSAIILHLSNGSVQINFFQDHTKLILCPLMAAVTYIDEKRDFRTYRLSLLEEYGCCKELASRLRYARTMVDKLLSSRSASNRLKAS

[13] = target: Serine/threonine-protein kinase PLK1 (Homo sapiens) (UniProt P53350); conditions: at 1 µM
[14] = target: T5, Dual specificity protein kinase TTK (Homo sapiens) (UniProt P33981); conditions: at 0.1 µM
T5 sequence (whole entry): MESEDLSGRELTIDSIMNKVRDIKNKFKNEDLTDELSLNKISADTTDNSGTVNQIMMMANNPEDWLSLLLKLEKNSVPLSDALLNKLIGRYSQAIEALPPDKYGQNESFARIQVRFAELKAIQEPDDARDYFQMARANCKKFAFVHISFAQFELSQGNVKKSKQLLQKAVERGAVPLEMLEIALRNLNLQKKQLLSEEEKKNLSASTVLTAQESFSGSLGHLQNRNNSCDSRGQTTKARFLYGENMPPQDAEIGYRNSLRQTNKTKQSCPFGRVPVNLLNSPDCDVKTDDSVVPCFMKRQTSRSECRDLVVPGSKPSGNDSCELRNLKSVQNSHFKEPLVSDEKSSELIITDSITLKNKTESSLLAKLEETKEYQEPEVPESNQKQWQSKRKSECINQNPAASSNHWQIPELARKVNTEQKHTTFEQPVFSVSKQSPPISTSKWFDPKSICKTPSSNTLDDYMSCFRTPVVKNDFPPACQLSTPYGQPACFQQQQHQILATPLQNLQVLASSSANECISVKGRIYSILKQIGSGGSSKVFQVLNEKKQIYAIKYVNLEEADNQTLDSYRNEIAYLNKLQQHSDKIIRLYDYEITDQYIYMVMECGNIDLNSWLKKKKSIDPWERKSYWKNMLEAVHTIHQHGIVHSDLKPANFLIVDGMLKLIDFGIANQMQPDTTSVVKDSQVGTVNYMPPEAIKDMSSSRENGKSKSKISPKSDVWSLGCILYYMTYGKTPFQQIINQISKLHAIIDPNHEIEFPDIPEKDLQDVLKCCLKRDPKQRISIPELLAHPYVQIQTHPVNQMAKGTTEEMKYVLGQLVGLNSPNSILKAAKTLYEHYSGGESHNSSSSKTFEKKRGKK

[15] = test system: T6, Receptor-type tyrosine-protein kinase FLT3 (Homo sapiens), P36888 [D835Y]; conditions: at 1 µM
T6 sequence (whole entry): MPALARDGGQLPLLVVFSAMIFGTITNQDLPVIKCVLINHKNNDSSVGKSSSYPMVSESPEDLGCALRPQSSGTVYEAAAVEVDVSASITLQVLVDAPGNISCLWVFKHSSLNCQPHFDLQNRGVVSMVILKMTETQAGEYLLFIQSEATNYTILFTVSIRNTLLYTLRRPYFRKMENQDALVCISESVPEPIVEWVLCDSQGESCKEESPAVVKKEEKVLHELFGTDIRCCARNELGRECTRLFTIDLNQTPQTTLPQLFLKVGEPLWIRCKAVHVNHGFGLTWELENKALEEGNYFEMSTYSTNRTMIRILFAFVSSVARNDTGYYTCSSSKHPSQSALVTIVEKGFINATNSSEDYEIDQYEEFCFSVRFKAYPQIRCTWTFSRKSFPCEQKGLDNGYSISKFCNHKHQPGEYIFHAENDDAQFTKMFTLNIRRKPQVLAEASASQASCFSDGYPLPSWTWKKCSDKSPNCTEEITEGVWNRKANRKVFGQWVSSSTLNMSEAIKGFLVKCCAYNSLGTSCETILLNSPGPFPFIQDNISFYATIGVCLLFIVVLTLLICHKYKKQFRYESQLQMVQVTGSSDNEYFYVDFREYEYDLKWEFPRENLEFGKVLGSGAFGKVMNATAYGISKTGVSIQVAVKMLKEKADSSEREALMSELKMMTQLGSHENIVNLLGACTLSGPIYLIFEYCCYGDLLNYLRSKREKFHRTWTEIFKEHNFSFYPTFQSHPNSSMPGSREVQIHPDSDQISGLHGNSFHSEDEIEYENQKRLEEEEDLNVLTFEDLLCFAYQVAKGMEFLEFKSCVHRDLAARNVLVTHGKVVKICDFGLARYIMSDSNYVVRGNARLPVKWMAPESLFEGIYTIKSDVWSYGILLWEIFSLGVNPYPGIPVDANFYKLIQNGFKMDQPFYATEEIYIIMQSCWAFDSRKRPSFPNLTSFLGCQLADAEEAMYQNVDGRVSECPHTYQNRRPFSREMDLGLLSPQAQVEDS

[16] = target: Vascular endothelial growth factor receptor 3 (Homo sapiens) (UniProt P35916); conditions: at 0.1 µM
Sequence of Vascular endothelial growth factor receptor 3 (Homo sapiens) (P35916 whole entry): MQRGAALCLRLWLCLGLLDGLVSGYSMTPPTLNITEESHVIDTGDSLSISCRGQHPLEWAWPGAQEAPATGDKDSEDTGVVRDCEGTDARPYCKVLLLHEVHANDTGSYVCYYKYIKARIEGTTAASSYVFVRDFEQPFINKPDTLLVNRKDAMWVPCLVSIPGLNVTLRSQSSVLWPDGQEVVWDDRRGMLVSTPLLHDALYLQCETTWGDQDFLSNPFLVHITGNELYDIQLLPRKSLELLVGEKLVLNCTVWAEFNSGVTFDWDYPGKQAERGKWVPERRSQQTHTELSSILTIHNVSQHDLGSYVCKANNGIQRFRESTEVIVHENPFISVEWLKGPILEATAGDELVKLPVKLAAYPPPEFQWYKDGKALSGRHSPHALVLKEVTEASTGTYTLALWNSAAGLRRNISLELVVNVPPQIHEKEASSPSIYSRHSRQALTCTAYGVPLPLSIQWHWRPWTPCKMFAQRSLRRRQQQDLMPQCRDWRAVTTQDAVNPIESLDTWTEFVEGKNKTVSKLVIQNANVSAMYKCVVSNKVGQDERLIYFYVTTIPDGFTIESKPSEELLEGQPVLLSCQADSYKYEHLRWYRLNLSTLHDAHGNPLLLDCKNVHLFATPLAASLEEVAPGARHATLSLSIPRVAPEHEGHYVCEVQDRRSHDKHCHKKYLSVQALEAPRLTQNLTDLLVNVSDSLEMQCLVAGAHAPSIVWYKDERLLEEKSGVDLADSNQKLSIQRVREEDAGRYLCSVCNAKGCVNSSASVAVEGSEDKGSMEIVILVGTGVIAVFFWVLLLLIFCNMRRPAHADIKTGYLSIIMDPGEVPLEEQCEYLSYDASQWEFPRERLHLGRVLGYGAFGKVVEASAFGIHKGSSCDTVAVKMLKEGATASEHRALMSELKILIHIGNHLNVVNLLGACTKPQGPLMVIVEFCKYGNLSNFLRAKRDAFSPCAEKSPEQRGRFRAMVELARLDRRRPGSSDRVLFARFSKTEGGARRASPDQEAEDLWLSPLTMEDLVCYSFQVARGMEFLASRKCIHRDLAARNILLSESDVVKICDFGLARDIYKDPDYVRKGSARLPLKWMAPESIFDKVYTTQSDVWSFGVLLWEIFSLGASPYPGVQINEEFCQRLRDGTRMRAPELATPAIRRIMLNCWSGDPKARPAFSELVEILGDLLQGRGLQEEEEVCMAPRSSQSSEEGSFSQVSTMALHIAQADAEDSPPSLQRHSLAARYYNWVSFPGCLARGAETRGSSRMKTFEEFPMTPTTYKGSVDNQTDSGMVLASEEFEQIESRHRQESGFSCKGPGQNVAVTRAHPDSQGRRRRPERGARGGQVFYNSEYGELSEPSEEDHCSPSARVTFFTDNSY

[17] = target: Vascular endothelial growth factor receptor 3 (Homo sapiens) (UniProt P35916); conditions: at 1 µM
[18] = target: Macrophage colony-stimulating factor 1 receptor (Homo sapiens) (UniProt P07333); conditions: at 0.1 µM
Sequence of Macrophage colony-stimulating factor 1 receptor (Homo sapiens) (P07333 whole entry): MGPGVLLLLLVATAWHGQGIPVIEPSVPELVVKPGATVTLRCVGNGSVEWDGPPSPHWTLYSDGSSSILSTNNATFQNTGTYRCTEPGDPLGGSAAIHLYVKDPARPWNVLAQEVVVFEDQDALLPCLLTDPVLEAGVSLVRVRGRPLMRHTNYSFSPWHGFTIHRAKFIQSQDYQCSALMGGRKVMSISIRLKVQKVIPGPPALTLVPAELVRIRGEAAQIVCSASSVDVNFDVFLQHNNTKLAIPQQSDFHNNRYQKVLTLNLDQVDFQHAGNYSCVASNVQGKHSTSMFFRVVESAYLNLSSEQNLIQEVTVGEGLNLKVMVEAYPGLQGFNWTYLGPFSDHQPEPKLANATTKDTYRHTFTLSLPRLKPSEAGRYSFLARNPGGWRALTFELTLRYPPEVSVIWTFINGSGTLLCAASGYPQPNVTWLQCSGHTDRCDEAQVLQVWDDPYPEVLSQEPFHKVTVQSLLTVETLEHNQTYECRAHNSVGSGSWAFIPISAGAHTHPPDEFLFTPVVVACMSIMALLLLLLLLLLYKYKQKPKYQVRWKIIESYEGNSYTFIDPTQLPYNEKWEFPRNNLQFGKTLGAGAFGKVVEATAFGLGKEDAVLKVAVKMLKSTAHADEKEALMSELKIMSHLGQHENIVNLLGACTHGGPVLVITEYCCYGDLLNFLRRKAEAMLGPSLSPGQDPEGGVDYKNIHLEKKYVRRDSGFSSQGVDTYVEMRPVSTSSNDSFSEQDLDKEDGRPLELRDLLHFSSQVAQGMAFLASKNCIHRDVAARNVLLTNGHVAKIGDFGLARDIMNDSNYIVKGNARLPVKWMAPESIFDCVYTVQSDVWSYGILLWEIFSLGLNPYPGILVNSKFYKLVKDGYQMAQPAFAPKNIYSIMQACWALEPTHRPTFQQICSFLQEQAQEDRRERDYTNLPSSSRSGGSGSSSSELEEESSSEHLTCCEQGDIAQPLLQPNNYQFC

[19] = target: Macrophage colony-stimulating factor 1 receptor (Homo sapiens) (UniProt P07333); conditions: at 1 µM
[20] = target: Tyrosine-protein kinase Fyn (Homo sapiens) (UniProt P06241); conditions: at 0.1 µM
Sequence of Tyrosine-protein kinase Fyn (Homo sapiens) (P06241 2-537 limits assumed): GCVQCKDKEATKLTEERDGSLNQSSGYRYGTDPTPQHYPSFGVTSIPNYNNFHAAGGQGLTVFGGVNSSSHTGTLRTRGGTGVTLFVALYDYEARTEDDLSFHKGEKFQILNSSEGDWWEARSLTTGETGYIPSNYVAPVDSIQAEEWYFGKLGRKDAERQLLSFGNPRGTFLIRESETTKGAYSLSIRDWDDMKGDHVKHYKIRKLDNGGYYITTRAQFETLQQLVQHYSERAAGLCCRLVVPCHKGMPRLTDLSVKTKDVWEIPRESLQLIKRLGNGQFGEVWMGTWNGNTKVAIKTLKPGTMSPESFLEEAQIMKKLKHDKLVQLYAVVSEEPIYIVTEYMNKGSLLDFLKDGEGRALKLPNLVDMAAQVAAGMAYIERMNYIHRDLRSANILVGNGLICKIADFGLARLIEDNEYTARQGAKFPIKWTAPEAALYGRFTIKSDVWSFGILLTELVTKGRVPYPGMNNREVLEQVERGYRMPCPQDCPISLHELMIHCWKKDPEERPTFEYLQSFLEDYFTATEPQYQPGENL

Row | Structure (SMILES) | inhibition [1] [%] | inhibition [2] [%] | inhibition [3] [%] | inhibition [4] [%] | inhibition [5] [%] | inhibition [6] [%] | inhibition [7] [%] | inhibition [8] [%] | inhibition [9] [%] | inhibition [10] [%] | inhibition [11] [%] | inhibition [12] [%] | inhibition [13] [%] | inhibition [14] [%] | inhibition [15] [%] | inhibition [16] [%] | inhibition [17] [%] | inhibition [18] [%] | inhibition [19] [%] | inhibition [20] [%]
1 | CS(=O)(=O)CCNCc1ccc(-c2ccc3ncnc(Nc4ccc(OCc5ccccc5)c(C(F)(F)F)c4)c3c2)o1 | 5.28 | 1.71 | 1.9 | 4.27 | 5.33 | 0.91 | -0.61 | 2.28 | 4.17 | 7.54 | 7.1 | 3.58 | 1.98 | 9.3 | -2.7 | 1.59 | 1.31 | -3.68 | 1.56 | 1.63
2 | Nc1nc(-c2ccc(F)cc2)c(-c2ccc3ncccc3n2)s1 | 7.4 | 2.04 | 36 | 4.57 | 6.71 | 2.87 | 5.03 | 3.03 | 3.14 | 11.5 | 11.1 | 3.57 | 6.9 | 9.86 | 6.56 | 4.58 | 11.6 | 3.44 | 7.59 | 2.8
3 | CCn1c(-c2nonc2N)nc2c(C#CC(C)(C)O)ncc(OC3CCNCC3)c21 | 95.8 | 2.28 | 2.37 | 3.31 | 2.51 | -0.18 | 1.86 | -3.88 | 5.15 | 2.14 | 5.22 | 2.8 | 5 | 5.34 | 0.12 | 8.92 | 26.6 | 1.2 | 2.92 | 1.53
